The source of these data is paper PMC5540273 (PLoS ONE, 2017).

pKd: −log10 of the molar value. Some results are limits rather than exact numbers.

For assay [1], the system named is FLT4.
Assay [2] deals with FRK.
Assay [3] relates to FYN.
Assay [4] deals with GRK1.
For assay [5], the system named is T1, GRK3.
T1 construct: gene ADRBK2

The subject of assay [6] is T2, HASPIN.
T2 construct: gene GSG2

Assay [7] concerns HIPK2.
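Note: kd values determined as follow-up on hits from a single-replicate KINOMEscan panel screen.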

With `COc1cccc(-c2cc(-c3c[nH]nc3-c3ccccn3)ccn2)c1` [GW680338], in assay [1], the pKd was less than 5.00.

Turning to `CC(=O)Nc1nc2cnc(Nc3cc(NC(=O)c4cccc(CCC#N)c4)ccc3C)nc2s1`, the pKd in assay [2] is less than 5.00.

Turning to `O=C(O)COc1ncnc2cc(-c3ccc4[nH]ncc4c3)sc12`, the pKd in assay [2] and in assay [3] was less than 5.00 each time.

In assay [3], `CC(C)(C)c1ccc(C(=O)Nc2cn3cc(Cl)ccc3n2)cc1` had a negative logarithm of the Kd (pKd) of less than 5.00.

Regarding `CCCc1ccc(S(=O)(=O)NC2CCN(c3ccnc(Nc4ccc(F)cc4)n3)C2)cc1` (stereo not drawn) [GSK1379715], in assay [4], the pKd was less than 5.00.

With `Clc1cc(Cl)cc(Nc2ccnc(Nc3cc(Cl)cc(Cl)c3)n2)c1` [GSK175726], the pKd in assay [4] is less than 5.00.

`Cc1ccc(NC(=O)Nc2cc(C(C)(C)C)nn2-c2ccccc2)cc1` [GSK1014915] gave a pKd in assay [5] of less than 5.00.

`O=C(Nc1ccc2c(c1)OCO2)NC1CCN(c2ccnc(Nc3ccc(F)cc3)n2)C1` (stereo not drawn) [GSK1379724] had a pKd in assay [5] of less than 5.00.

`O=C1NC(=O)C(N2CCc3ccccc32)=C1c1ccccc1Cl` [SB-373598] showed a pKd in assay [6] of less than 5.00.

In assay [6], `Cc1csc(-c2nc(Nc3ccncc3)c3ccccc3n2)n1` [GW869640] showed a pKd of 7.11.

For `Cc1nnc(-c2ccc3occ(-c4ccc(S(C)=O)cc4)c3c2)[nH]1` (stereo not drawn), in assay [7], the pKd is 6.49.
